Drawing on PubChem BioAssay (NCI), this text covers growth for nine compounds.

Each structure is given as a SMILES string. Compounds without any hit were thinned out: in the full panel of roughly 83,000, 20% have a hit.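 Testing used 96-well plates and a 48-hour single-concentration exposure. Example: -40 means 40% of the starting cells died.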 Values without a mark were called inactive. Active and inactive are the calls of the source. How the source made its calls: active means growth percent below 10; inactive means the rest.

What all share (experiment): NCI-60 one-dose screen, 48 h (100 = growth as untreated, 0 = no growth, -100 = all killed)
Common to all, as to conditions: 10 µM unless noted

The test system of test [1] is SK-MEL-2 melanoma.
For test [2], the system named is SN12C renal.
Test [3] has as its system UO-31 renal.
The subject of test [4] is TK-10 renal.
In test [5] the test system is ACHN renal.
In test [6] the test system is CAKI-1 renal.
Test [7] relates to A498 renal.
Test [8] has as its system CCRF-CEM leukemia.
Test [9] relates to MOLT-4 leukemia.
The test system of test [10] is SR leukemia.
Test [11] concerns OVCAR-8 ovarian.
Test [12] deals with OVCAR-5 ovarian.
Test [13] concerns OVCAR-4 ovarian.
The test system of test [14] is SK-OV-3 ovarian.
Test [15] has as its system IGROV1 ovarian.
The test system of test [16] is OVCAR-3 ovarian.
Test [17] relates to HS 578T breast.
The subject of test [18] is RPMI-8226 leukemia.
For test [19], the system named is NCI/ADR-RES ovarian.

As to `COC12CC(=O)C(C(C)=O)=C(O)C1(C)c1c(O)c(C)c(O)c(C(C)=O)c1O2` (configuration not stated), the growth is 41.9% in [1]; 49.1% in test [2]; 48.9% in [3]; 78.4% in [4]; 77.9% in [5]; 71.5% in [6]. In addition, the growth is 61.1% in [7]; 47.2% in [8]; 75.3% in test [9]; 69.9% in test [10]; 58.7% in [11]; 99.7% in test [12]. The growth in [13] was 85.9%; in test [14], 104%; in test [15], 68.9%; in test [16] it was 59.2%; in test [17] it was 75.4%.

As for `CCSc1nnc(NC(=O)Cc2ccc(Cl)cc2)s1`, the growth was 73.4% in [1]; 105% in test [2]; 40% in test [3]; 113% in [4]; 103% in [5]; 102% in [6]. Moreover, the growth in [7] is 100%; in test [8] it was 87.9%; in test [9], 103%; in test [10], 103%; in test [18] it was 116%; in [11] it was 113%. Besides, the growth in test [13] was 107%; in test [14], 106%; in [15], -24.9% (active); in test [16] it was 106%; in test [17], 110%; in [19], 104%.

For `COc1cc2nc(SCc3cc(OC)c(OC)c(OC)c3)n(Cc3ccccc3)c(=O)c2cc1OC`, the growth in test [1] is -9.82% (active); in test [2], 41.2%; in [3], 34.7%; in [4], 64.3%; in test [5], 39.2%; in [6], 25.7%. In addition, the growth in [7] is -5.24% (active); in test [8], 23%; in test [9], 16.7%; in [10] it was 6.25% (active); in test [18], 54.8%; in test [12], 53.7%. For the same compound, the growth in test [13] is 44.2%; in [14], 29.8%; in test [15], 39.2%; in test [16], 6.2% (active); in test [17], 26.7%; in test [19], -15.8% (active).

`COc1ccc(C2=NN(c3ccc(S(N)(=O)=O)cc3)C(c3cn(-c4ccccc4)nc3-c3ccc(Cl)cc3)C2)cc1` (configuration not stated): the growth in [1] is 94.7%; in test [2], 96.7%; in test [3] it was 60.5%; in test [4], 90.6%; in test [5], 95.4%; in [6] it was 90.9%. In addition, the growth is 76.4% in test [7]; 73.3% in test [8]; 69.2% in test [9]; 77.9% in test [10]; 78% in test [18]; 91.1% in test [11]. Also, the growth is 107% in test [13]; 97.7% in [14]; 105% in test [15]; 92.4% in [16]; 109% in [17]; 90.1% in test [19].

Turning to `Clc1nc2ccccc2nc1CI`, the growth in [1] is 64.3%; in test [2], 54.3%; in test [3], 69.2%; in test [4] it was 166%; in [5], 92.1%; in test [6], 97.8%. The growth in test [7] was 120%; in test [8], -4.61% (active); in test [9] it was 20.2%; in test [10] it was 8.99% (active); in test [18] it was 77.6%; in test [12], 109%. The growth in test [13] was 94.3%; in [14] it was 104%; in test [15] it was 72.7%; in test [16] it was 123%; in test [17] it was 115%; in test [19], 98.9%.

For the compound `O=C(CCCn1c(=O)c2sc3ccccc3c2n2nnc(-c3ccccc3)c12)NCCc1cnc[nH]1`, the growth in test [1] was -49.2% (active); in test [2] it was -78% (active); in test [3] it was -79.3% (active); in test [4], -62.4% (active); in [5], -37.9% (active); in test [6], 14.9%. For the same compound, the growth is 95.6% in test [7]; 42.6% in [8]; 73.3% in [9]; 84.2% in [10]; 62.5% in test [18]; -78.9% (active) in [12]. The growth in [13] is -54.5% (active); in [14] it was 75.3%; in test [16], -47.6% (active); in [17], 90.6%; in test [19], 36.1%.

With `COc1cc(C2C=C(C)N=C3SC=CN32)cc(OC)c1OC` (configuration not stated), the growth in test [1] was 115%; in [2], 105%; in [3], 90%; in test [4] it was 107%; in [5], 115%; in [6], 96.9%. The growth is 106% in [7]; 105% in test [8]; 102% in [9]; 106% in test [10]; 113% in test [18]; 103% in [11]. Moreover, the growth in test [13] is 108%; in [14], 112%; in test [15] it was 111%; in test [17] it was 103%; in test [19], 110%.

On to `Cc1cccc(NC(=O)c2sc3nc4c(cc3c2N)CCCC4)c1`, for which the growth in test [1] is 54.9%; in test [2] it was 51.8%; in test [3], 54.2%; in test [4], 70.7%; in test [5], 48.9%; in test [6], 40.8%. For the same compound, the growth was 44.3% in [7]; 19.4% in test [8]; 33.6% in [9]; 17.3% in test [10]; 52.1% in test [11]; 64.9% in test [12]. The growth was 71.7% in test [13]; 44% in [14]; 54.6% in [15]; 59.5% in test [17]; 11.1% in test [19].

Take `COc1cc(Cn2c(SCCC(=O)Nc3ccc(F)cc3)nc3ccccc3c2=O)cc(OC)c1OC`: the growth was 81.3% in test [1]; 82.9% in test [2]; 53.7% in test [3]; 101% in test [4]; 81.9% in test [5]; 74% in test [6]. The growth is 63.3% in [7]; 86.8% in test [8]; 49% in test [9]; 56.7% in test [10]; 74.9% in [18]; 94.1% in test [12]. The growth in test [13] was 85%; in [14], 95%; in test [15] it was 77.8%; in test [17] it was 86.2%; in test [19], 83.5%.
